Bioassay records deposited in PubChem by several laboratories.
GIRK2 act: GIRK2 channel activators by thallium flux; P48051; HEK293 GIRK2/NPY4 cells, thallium flux fluorescence; activation (% efficacy), % for hits at 37.5 µM; 34,000 tested, under 10 active; AID 1259324;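 active = primary screen hit, no activity in plain HEK293 cells, and in GIRK2-only cells above 5% efficacy rising with concentration; inactive = the rest, including fluorescent compounds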;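 also: efficacy is normalized control-subtracted fluorescence 15 s after thallium addition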
Target sequence (P48051 whole entry, looked up): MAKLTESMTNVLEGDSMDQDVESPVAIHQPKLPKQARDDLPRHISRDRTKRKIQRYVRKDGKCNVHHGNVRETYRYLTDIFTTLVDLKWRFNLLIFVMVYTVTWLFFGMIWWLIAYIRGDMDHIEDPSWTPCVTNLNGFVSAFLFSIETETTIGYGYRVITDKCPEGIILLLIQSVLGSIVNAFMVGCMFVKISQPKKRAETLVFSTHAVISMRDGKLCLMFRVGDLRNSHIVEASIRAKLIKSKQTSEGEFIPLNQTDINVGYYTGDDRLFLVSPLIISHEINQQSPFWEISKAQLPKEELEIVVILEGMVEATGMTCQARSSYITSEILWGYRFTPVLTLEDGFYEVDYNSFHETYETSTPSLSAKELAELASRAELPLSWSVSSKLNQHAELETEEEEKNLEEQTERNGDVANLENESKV
GluA2 TARP mod: modulates AMPAR-stargazin complexes; O88602+P19491; HEK293 GluA2+stargazin, membrane potential dye (FDSS), glutamate EC50; hits were called plate by plate, in both directions; calls only at 30 µM; 40,000 tested, 3.5% active;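 active = any of four per-well response measures lying three or more SD from its plate-wide compound average, in either direction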
Calls only; - = inactive; . = no result shown; + = active, no number. This excerpt belongs to a sample that is enriched for hits.

SMILES	GIRK2 act	GluA2 TARP mod
CN(C)CCNc1cc(C(C)(C)C)nc2c(-c3ccccc3)cnn12	-	+
COC(=O)c1ccc(NC(=O)c2cc(=O)c(OCc3ccc(F)cc3)co2)cc1	-	-
Cc1cccc2sc(NC(=O)c3ccc(=O)n(Cc4ccc(Cl)cc4)c3)nc12	-	-
CN1CC(c2nc3ccccc3n2CCCc2ccccc2)CC1=O (stereo not drawn)	.	-
CCOc1ccc(CC(=O)Nc2ccc3c(c2)CCCN3S(=O)(=O)c2ccc(C)cc2)cc1	.	+
Cc1ccc(Nc2cc(C)nc(N3CCN(C(=O)c4ccc5c(c4)OCO5)CC3)n2)cc1	.	-
Cc1ccc(-n2ccnc2N2CCN(C(=O)CCc3ccccc3)CC2)cc1	-	-
COc1ccc(OCC(O)CN2CCN(c3cccc(Cl)c3)CC2)cc1 (stereo not drawn)	-	-
CCOc1ccc(-c2nc3n(n2)C(=O)CC(c2ccccc2)S3)cc1OCC (stereo not drawn)	.	-
CCCCn1c(C2CC(=O)N(c3ccc(C)c(Cl)c3)C2)nc2ccccc21 (stereo not drawn)	.	+
COc1ccccc1-c1nc(COC(=O)c2nnn(-c3ccc(C)cc3)c2C)c(C)o1	.	-
Cc1ccc(CC(=O)Nc2sccc2-c2nc3ccccc3s2)cc1	-	-
CCCc1ccc(S(=O)(=O)Nc2ccc3c(c2)N(C(=O)C(C)(C)C)CC3)cc1	-	+
CCc1ccc(S(=O)(=O)N2CCN(c3ccc4nnc(-c5ccco5)n4n3)CC2)cc1	-	-
CCCCS(=O)(=O)N1CCC2(CC1)NC(=O)N(CCOc1ccccc1)C2=O	-	-
Cc1ccccc1Cn1cc(C(=O)Nc2cccc([N+](=O)[O-])c2)ccc1=O	-	-
COc1ccc(S(=O)(=O)NCc2nnnn2-c2ccc(F)c(F)c2)cc1	.	-
O=C(Nc1cc(-c2ccccc2)nn1CCO)c1ccsc1	-	-
CCS(=O)(=O)N1CCN(c2ccc(N(C)C)nn2)CC1	-	-
COc1ccc(S(=O)(=O)NCc2nnnn2-c2ccc(F)cc2)cc1	.	+
CC(=O)Cc1nsc(NC(=O)c2oc3ccc(C)cc3c2C)n1	.	-
C=CCN1C(=O)SC(CC(=O)Nc2ccc([N+](=O)[O-])cc2)C1=O (stereo not drawn)	-	+
CC(Oc1ccccc1F)C(=O)N1CCN(c2ccc3nnc(-c4ccco4)n3n2)CC1 (stereo not drawn)	-	+
Cc1nnsc1C(=O)N1CCC(CNC(=O)Nc2cccc(Cl)c2)CC1	-	+
COCc1c(C(=O)NCc2ccco2)nnn1-c1ccc(C)cc1	-	-
SMILES	GIRK2 act	GluA2 TARP mod
COC(=O)c1ccc(NC(=O)C(=O)NCC2CCN(Cc3ccccc3)CC2)cc1	-	-
O=C(NC1CCCCC1)N(CCc1ccccc1)Cc1ccccn1	-	-
Cc1ccc(S(=O)(=O)Nc2ccccc2C(=O)Nc2ccc(C)cc2C(=O)c2ccccc2)cc1	.	-
COc1ccc(CCS(=O)(=O)Nc2ccc3c(c2)N(C(=O)c2ccco2)CC3)cc1	-	-
COc1ccc(-c2nnc(NC(=O)Cc3ccc(C(C)C)cc3)o2)cc1	-	-
CN1C(=O)c2ccc(NC(=O)c3ccno3)cc2C1=O	.	+
O=C(CC(c1ccccc1)c1ccccc1)NCC1(O)CCc2ccccc21 (stereo not drawn)	-	.
CCc1ccc(-n2nnnc2SC(C)C(=O)Nc2ccccc2OC)cc1 (stereo not drawn)	.	-
Cc1nn(C)cc1CN(C)C(=O)COc1ccc2ccccc2c1	-	-
COc1ccc(S(=O)(=O)CCC(=O)Nc2nc3ccc(Br)cc3s2)cc1	-	+
CNC(=O)CSc1nc(-c2ccccc2)c(NC(=O)c2ccccc2OC(C)=O)s1	-	-
NC(=O)c1ccsc1NC(=O)C1CCN(S(=O)(=O)c2ccc(Cl)cc2)CC1	-	+
COc1ccc(-c2coc3c4c(ccc3c2=O)OCN(C2CC(C)(C)NC(C)(C)C2)C4)cc1OC	-	-
Cc1ccc(OCCCn2c(C(C)NC(=O)c3ccco3)nc3ccccc32)c(C)c1 (stereo not drawn)	-	.
O=C(NCC(O)C1CCCCC1)C(=O)Nc1ccon1 (stereo not drawn)	-	.
COc1ccc(Cl)cc1NC(=O)NCC1CCN(C(=O)Nc2ccc(F)cc2)CC1	-	-
CC(=O)Nc1ccc(S(=O)(=O)Nc2ccc3c(c2)C(=O)N(C)CCO3)c(C)c1	.	-
CC(C)CCn1c(C2CC(=O)N(Cc3ccccc3)C2)nc2ccccc21 (stereo not drawn)	.	+
COc1ccc(Cl)cc1S(=O)(=O)N1CCCCCC1	.	+
COc1ccc(NC(=O)Cn2cc(-c3ccccc3)c(N3CCOCC3)n2)c(OC)c1	-	-
COc1cc([N+](=O)[O-])ccc1NC(=O)c1ccc(=O)n(Cc2ccccc2F)c1	-	+
O=S(=O)(c1cc(F)ccc1F)N1CCN(c2ccc3nncn3n2)CC1	-	-
CCc1cccc2sc(N3CCN(C(=O)Cc4ccc(S(=O)(=O)CC)cc4)CC3)nc12	.	+
O=C(Nc1ccc2sccc2c1)c1ccno1	-	+
O=C(NCC1CCN(Cc2ccccc2)CC1)C(=O)Nc1ccc2c(c1)OCCO2	-	-
SMILES	GIRK2 act	GluA2 TARP mod
CCOc1ccc(NC(=O)CSc2nc(=O)n(CCO)c3c2CCCC3)cc1	-	+
O=C(CCCCn1c(=O)c2ccccc2n(CC(=O)NC2CCCCC2)c1=O)NCc1cccs1	-	+
O=C(Nc1ccccc1)N1CCC2(CC1)NC(=O)N(CCc1ccccc1)C2=O	-	-
N#Cc1nc(-c2ccc(S(=O)(=O)N3CCCCCC3)cc2)oc1NCCCN1CCOCC1	-	-
COc1ccc(/C=C/c2nc3ccccc3s2)cc1S(=O)(=O)N1CCCCC1	.	+
Cc1nc(N2CCN(c3ccccc3F)CC2)c2c3c(sc2n1)CCCC3	.	-
CCCN(CCC)S(=O)(=O)c1ccc(C(=O)Nc2ccccc2OC)cc1	.	+
O=C(NCC1(O)CCOCC1)C(=O)Nc1ccc2c(c1)OCCO2	-	-
Cc1nc2c(sc3cccc(F)c32)c(=O)n1CC(=O)NC1CCCCC1	-	.
COCCn1c(=O)c2c(nc3n(-c4ccccc4C)c(-c4ccccc4)cn23)n(C)c1=O	.	-
COc1ccc(OC)c(-c2ccc(=O)n(Cc3cccc([N+](=O)[O-])c3)n2)c1	-	+
O=C(c1ccc(F)cc1F)N1CCN(c2ccc3nnc(-c4ccco4)n3n2)CC1	-	-
O=C(NCC1CCN(S(=O)(=O)C2CC2)CC1)c1ccsc1	-	-
COc1cccc(NC(=O)c2ccc(=O)n(Cc3cccc([N+](=O)[O-])c3)c2)c1	-	-
Cc1ccc2c(=O)c(-c3nc(-c4ccccc4C)no3)cn(CC(=O)NCCCc3ccccc3)c2n1	-	-
O=C(Nc1ccc(Cl)c(Cl)c1)Nc1ccc2cn[nH]c2c1	-	-
O=C(Nc1cc(-c2ccco2)nn1-c1nc2c(c(=O)[nH]1)CCC2)C1CC1	-	+
COc1ccc(CN2C(=O)C3(OCCCO3)c3ccccc32)cc1OC	.	-
O=C(NCCOc1ccc2nnc(-c3cccc(F)c3)n2n1)c1ccc(=O)[nH]n1	-	-
Cc1ccc(C)c(Sc2cc(N3CCC(C(=O)NCCN4CCCC4)CC3)ncn2)c1	-	-
COc1ccc(Cl)cc1C(=O)Nc1nnc(-c2ccnn2C(C)C)o1	-	+
